An excerpt weighted towards active compounds, which were near 2.8% of everything screened.
HEK293 viab – counter-screen for SNCA expression inhibitors: cell viability; HEK-293-SNCA-luc viability, GF-AFC fluorescence, 24 h; Potency, µM (highest dose often 57.1 µM), usual class: cytotoxic; 150,000 tested, 0.12% active; AID 1671193; also: nearly all actives have a fitted effect of over 30% in size
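HEK-293-SNCA-luc cells (1500/well) plated 24 h, then exposed 24 h to a dilution series; GF-AFC added 30 min at 37C, fluorescence 405/540 nm; normalised to medium-only and DMSO wells, Hill fit.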
IP6K1 inhibitor – blocks human inositol hexakisphosphate kinase 1 | 140,000 tested, 0.81% active | IP6K1 kinase, ADP-Glo luminescence, 2 h; hits give low values | Q92551 | activity change, % (series mostly up to about 58 µM); in the data active = activity change below about -25%
Target sequence (Q92551 whole entry, looked up): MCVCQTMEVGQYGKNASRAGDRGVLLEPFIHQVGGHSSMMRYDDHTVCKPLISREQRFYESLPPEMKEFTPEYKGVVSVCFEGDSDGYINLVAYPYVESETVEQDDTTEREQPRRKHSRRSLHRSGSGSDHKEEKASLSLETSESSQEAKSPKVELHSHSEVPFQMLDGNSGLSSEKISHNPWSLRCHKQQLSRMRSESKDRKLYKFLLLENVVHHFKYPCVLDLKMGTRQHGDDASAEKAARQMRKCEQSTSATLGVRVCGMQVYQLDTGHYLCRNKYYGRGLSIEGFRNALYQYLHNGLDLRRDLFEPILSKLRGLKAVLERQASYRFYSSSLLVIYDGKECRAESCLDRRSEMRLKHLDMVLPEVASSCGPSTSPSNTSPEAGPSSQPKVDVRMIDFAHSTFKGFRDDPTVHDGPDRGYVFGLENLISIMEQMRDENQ
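ADP-Glo luminescence measures ADP made by human IP6K1 during a 2 h RT reaction with ATP/IP6 (mix at 1.3 mM/130 uM); top library doses 57.5 and 19.1 uM final.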
SNCA expr inh – SNCA gene expression inhibition | HEK-293 SNCA-luciferase knock-in, luminescence, 24 h | Potency, µM (titrated, usually from 57.2 µM), actives largely listed as inhibitors | 140,000 tested, 0.17% active; also: nearly all actives have a fitted effect of over 45% in size
KDM5B inhibitor – inhibitors of human KDM5B histone demethylase. Q9UGL1. KDM5B demethylase, FDH-coupled NADH fluorescence (FDH is formaldehyde dehydrogenase). Potency, µM (doses to about 57.7 µM), hits mostly inhibitors. 220,000 tested, 2.6% active; also: nearly all actives have a fitted effect of over 70% in size
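Compound dilutions met 200 nM (final) KDM5BΔAP for 10 min at room temperature before substrate addition. The substrate mix held 12.5 µM H3K4me3 with cofactors 25 µM α-ketoglutarate and 50 µM Fe²⁺. NADH signal gain over 30 min defined activity.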
A number is an active result; - = inactive; ? = inconclusive; . = no result shown; ! = not active in a repeat. Unless noted, calls follow the shape of the dose curve; as a rule, active = well fitted curve in the direction sought with a large enough effect; inconclusive = small, poorly fitted or top-dose-only effect, or another doubt; inactive = no such curve, though single readings can be large; an effect the other way counts as inactive or inconclusive.

SMILES	HEK293 viab	IP6K1 inhibitor	SNCA expr inh	KDM5B inhibitor
Cc1cccc(C)c1Nc1c(-c2ccccc2O)nc2cnccn12	.	.	.	-
C=C(C)C(=O)O[C@H]1C[C@@](C)(O)C2(O)CCC(C)(/C=C3/OC(=O)C(COC)=C31)O2 (some centres not stated)	14.7µM	-	.	.
CCNC(=O)CC1COc2ccc(C(=O)NCCOC)cc2N1C (configuration not stated)	-	-	-	32µM
COc1ccccc1-c1cccc(CN2CCCC(C(=O)Nc3ccc(F)cc3)C2)c1 (configuration not stated)	?	-	?	.
C[C@H]1[C@@H]2[C@@H](O)C([C@H](C)C(=O)NCc3ccccc3)CC[C@@]2(C)CC[C@@H]1NC(=O)c1ccncc1 (some centres not stated)	-	-	-	-
COCCN1Cc2ccc(NCC(C)C)nc2C(C)(C(=O)Nc2ccncc2)C1 (configuration not stated)	-	-	-	28µM
CCCNC(=O)Cn1ccn2nc3c(c2c1=O)CCCC3	-	-	-	-
COc1ccc(-c2cc(N3CCC(NC(=O)c4ccc(Br)cc4)C3)n[nH]2)cc1 (configuration not stated)	-	-	-	11µM
O=C1[C@@H]2C[C@@H](CN2Cc2cnc3ccccc3c2)Oc2ccccc2N1CC1CC1	?	-	-	44.7µM
NC(=O)NO	-	-	1.36µM!	.
C=CCNC(=O)c1cnn2c1CN(C(C)=O)CC2	-	-	-	-
COc1ccc(Nc2nnc(-c3ccc(C)c(S(=O)(=O)NCc4nc5ccccc5[nH]4)c3)c3ccccc23)cc1	?	-	?	-
C[C@@H]1[C@H](C)CC[C@]2(C(=O)O)CC[C@]3(C)C(=CC[C@@H]4[C@@]5(C)CC[C@H](O)C(C)(C)[C@H]5CC[C@]43C)[C@@H]12	-	.	-	.
O=C(O)/C=C/C(=O)Nc1ccccc1C(F)(F)F	.	.	.	-
CCN(CC)c1cc(CCC(=O)NCc2ccc(N3CCOCC3)cc2)ccn1	-	-	-	?
COc1cc2c(=O)c(S(=O)(=O)c3ccc(F)cc3)cn(Cc3ccc(Cl)cc3)c2cc1OC	-	-	-	-
CC1(C(=O)N2CCOc3c(O)cc(-c4cccc(Cl)c4)cc3C2)CCCO1 (configuration not stated)	-	-	-	-
CN(C)C(=O)c1ccc(-c2nnc3ccc(NC(=O)C4CCC4)cn23)cc1	-	-	-	22µM
COc1cc(O)c2c(c1)C1OC1C[C@H](O)[C@H](O)C(=O)C=CC[C@H](C)OC2=O (some centres not stated)	?	.	-	.
Cc1nc(C)c(C(=O)N2CCC(N3CC4CC(C3)[C@H]3CCCC(=O)N3C4)CC2)s1 (some centres not stated)	-	-	-	15.8µM
COc1ccc(-c2nc(C3CC3)nc3c2CCN(Cc2cccn2C)CC3)cc1	?	-	?	50.1µM
CCN(CC)c1cc(CCC(=O)O)ccn1	-	-	-	-
Cc1ccc(-c2ccc3nnc(CNC(=O)c4cc(F)ccc4Cl)n3n2)cc1	-	-	-	12.6µM
Cc1cccc(NC(=O)Cn2ccn3nc(-c4ccccc4)c(CO)c3c2=O)c1	-	-	-	?
COc1ccccc1-c1nnc([C@H]2CCN(CC3CCCCC3)C2)o1	-	-	-	35µM
SMILES	HEK293 viab	IP6K1 inhibitor	SNCA expr inh	KDM5B inhibitor
CN(C)c1nc2c(c(=O)[nH]1)CCN(Cc1ccccc1F)CC2	-	-	-	-
N#Cc1ccc(Cc2cnc(NC(=O)c3cccs3)s2)c(C(F)(F)F)c1	.	.	.	-
C=CCNC(=O)N[C@H]1C[C@H]2C(=O)Nc3ccc(/C=C/c4ccc(OC)cc4)cc3C(=O)N2C1	-	-	-	22µM
Cc1onc(-c2cnn(C)c2NCc2ccccc2)c1C(=O)NCCc1cccnc1	-	-	-	-
Nc1c(-c2nc(-c3ccc(Cl)cc3)cs2)c2ccccn2c1C(=O)c1ccc2c(c1)OCO2	-	-	-	-
COc1cc2ncnc(NCc3cc(F)ccc3F)c2cc1OC	.	.	.	-
COC(=O)CNC(=O)c1nc(-c2ccccc2OC)c2ccccn12	-	-	-	89.1µM
Cn1cc(-c2ccc3nnc(Sc4ccc5ncccc5c4)n3n2)cn1	-	.	-	.
COc1cccc(-c2nccc(NCc3cccnc3)n2)c1	-	.	-	.
O=C(COc1cc(Cl)cc(Cl)c1)NC1CC1	.	.	.	-
CN(C)C/C=C/C(=O)Nc1ccc(C(=O)Nc2cccc(Nc3ncc(Cl)c(-c4c[nH]c5ccccc45)n3)c2)cc1	?	-	0.17µM	.
NC1CCC(n2cc(C(=O)NC3CCCN(c4ncccn4)C3)nn2)CC1 (configuration not stated)	-	-	-	25µM
Cc1cccc(-c2ccc(C=O)cc2)c1	-	-	-	45µM
CN1CC2(CCCN(CC3CC3)C2)c2cc(C(=O)NCCc3ccccc3)ccc21 (configuration not stated)	-	-	-	35.5µM
C=CCOc1cc(C)c2c(c1C)[C@H](O)C([C@H](C)C(=O)N(C)Cc1ccccc1)CC2 (some centres not stated)	-	-	-	35µM
CC(C)[C@@](C)(O)[C@@H]1CN(c2nc(-c3[nH]nc4ncccc34)c(F)cc2Cl)CCN1	30µM	-	.	.
CCN(CC)c1cc(CCC(=O)N2CCC(COC)CC2)ccn1	-	-	-	25.1µM
COc1ccc(-c2cnc(Nc3ccc(CN4CCN(C)CC4)cc3)c3c2CCO3)cn1	?	-	-	?
COc1ccc(C(=O)N2CCN(c3nnc4ccccn34)CC2)cc1OC	-	-	-	25.1µM
COc1ccc(C(=O)N2CCC3(CC2)N=C(c2ccc(Cl)cc2)NO3)cc1	-	-	-	31.6µM
CN(C)Cc1nnc(C2CCN(C(=O)c3nc(N)nc4c3CCCC4)CC2)n1C	-	-	-	25µM
NC(=O)c1cc(-c2cc(NCc3cccnc3)nc3[nH]ccc23)ccc1F	-	-	-	25.1µM
CCC(Cn1cnc(-c2ccccc2)c1-c1ccc(C#N)cc1)N1CCN(C)CC1 (configuration not stated)	-	-	-	?
Cc1ccc(S(=O)(=O)NCC(c2ccccc2)c2ccccc2)cc1	.	.	.	-
COc1ccc(-c2nc(-c3c(C)noc3C)cc3c2cc(C)n3CCN(C)C)cc1OC	-	-	-	-
COCC(=O)N[C@H]1C[C@H]2C(=O)NC[C@@H](CCC(=O)N3CCN(c4ccccn4)CC3)N2C1	-	-	-	25.1µM
NCc1cccc(-c2cncnc2)c1	-	-	-	?
C#CCNC(=O)c1nc(C(C)(C)C)c2ccccn12	-	-	-	112µM
CC(=O)Nc1ccc2nnc(-c3ccc(C(=O)N4CCCCCC4)cc3)n2c1	-	-	-	14µM
